Compound activity (PubChem BioAssay)
NCOA2 inhibitor = inhibits human steroid receptor coactivator 2 | HEK293 GAL4-SRC2 luciferase reporter, luminescence | inhibition, % at 9 µM | 0.17% of 370,000 active;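 active means inhibition above the mean inhibition of all tested compounds plus 3 SD, set per campaign, cut at about 52% in these data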
SRC3 inh = inhibitors of human steroid receptor coactivator 3 (SRC3) | Q9Y6Q9 | HEK293 GAL4-SRC3 luciferase reporter, luminescence | inhibition, % at 3.6 µM | 0.17% of 360,000 active | AID 588352;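 active means inhibition above a per-campaign cutoff, the mean of all compounds plus 3 SD, cut at about 60% in these data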;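 further: higher means less SRC3-driven luciferase light from the GAL4 reporter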
NR2F2 inh = blocks human COUP-TFII nuclear receptor; HEK293T NGFI-A luciferase reporter, luminescence; inhibition, % at 8.6 µM; 0.7% of 370,000 active;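 active means inhibition above a per-plate cutoff, mean inhibition of test wells between control levels plus 3 SD, cut at about 38% in these data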;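 further: cells cotransfected with COUP-TFII expression vector driving the NGFI-A reporter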
LRH-1 inv ag = inverse agonists of human LRH-1 (NR5A2). O00482. HEK293T StAR-luciferase reporter, LRH-1 transfected, 24 h. inhibition, % at 3.6 µM. 0.13% of 360,000 active. AID 602396;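 active means inhibition above the mean inhibition of all tested compounds plus 3 SD, cut at about 73% in these data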
Target sequence (O00482 whole entry, looked up): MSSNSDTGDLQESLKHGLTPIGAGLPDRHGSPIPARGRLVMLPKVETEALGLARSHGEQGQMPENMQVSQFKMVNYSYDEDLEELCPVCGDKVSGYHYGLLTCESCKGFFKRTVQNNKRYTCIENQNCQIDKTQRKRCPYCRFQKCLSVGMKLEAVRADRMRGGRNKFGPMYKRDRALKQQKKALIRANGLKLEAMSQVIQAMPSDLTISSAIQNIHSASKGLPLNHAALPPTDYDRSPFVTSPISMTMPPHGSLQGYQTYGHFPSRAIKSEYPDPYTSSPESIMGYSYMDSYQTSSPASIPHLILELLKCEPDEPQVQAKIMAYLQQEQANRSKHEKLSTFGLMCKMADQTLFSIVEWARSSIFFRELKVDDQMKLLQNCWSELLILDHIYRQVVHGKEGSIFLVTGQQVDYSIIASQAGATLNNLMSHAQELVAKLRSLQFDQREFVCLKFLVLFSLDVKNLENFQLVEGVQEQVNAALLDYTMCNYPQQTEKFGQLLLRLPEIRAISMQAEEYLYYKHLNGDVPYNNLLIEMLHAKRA
NCOA1 inh = inhibitors of human steroid receptor coactivator 1 (SRC1); HEK293 GAL4-SRC1 luciferase reporter, luminescence; inhibition, % at 3.6 µM; 0.12% of 360,000 active; AID 588354;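 active means inhibition above the campaign mean plus 3 SD, with each screening campaign given its own cutoff, cut at about 60% in these data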
Gli-Sufu block = antagonists of Gli-Sufu signaling; inhibition, % at 5 µM; 0.74% of 340,000 active; Sufu-KO-LIGHT fibroblasts, Gli luciferase reporter luminescence; AID 588413;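 active means inhibition above about 55%, limit read from the data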
VP16 Luc counter = inhibits VP16 reporter, flagging COUP-TFII antagonist hits. shares compounds with NR2F2 inh. HEK293 Gal4-VP16 luciferase reporter, luminescence. inhibition, % at 8.5 µM. 25% of 2,500 active. AID 687007; in the data active means inhibition above about 13%
COUP-TFII conf = confirmation of human COUP-TFII (NR2F2) inhibitors; shares compounds with NR2F2 inh; HEK293 NGFI-A luciferase reporter, luminescence; inhibition, % at 8.5 µM; 45% of 2,500 active;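 active means mean inhibition over three repeats above a set limit taken from the earlier primary screen, cut at about 38% in these data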
Of the large screens only hits and unclear results are named; the others gave an inactive call (follow-up assays come after a bar, where shown). The list is not random: actives were taken first. Their share in the collection is about 1.3%.

O=C(OC12CCCN(C1)/C(=C/c1ccc(Cl)cc1)C2)C1CCCCC1 (stereo unspecified)	none (no result: SRC3 inh, LRH-1 inv ag, NCOA1 inh, Gli-Sufu block)
O=C(CCCSc1ccccc1)Nc1ccc(Cl)c(S(=O)(=O)N2CCOCC2)c1	NR2F2 inh 39.5 | VP16 Luc counter inactive | COUP-TFII conf inactive
CCN(CC)S(=O)(=O)c1ccc(Oc2ccccc2OC)cc1	none
On1ccccc1=S	NR2F2 inh 66, Gli-Sufu block 74 | VP16 Luc counter 87 | COUP-TFII conf 46
COc1cccc(C(C)(O)c2nc(-c3ccc(N(C)C)cc3)cs2)c1 (stereo unspecified)	NR2F2 inh 54.7 (no result: Gli-Sufu block) | VP16 Luc counter inactive | COUP-TFII conf inactive
O=C(Nc1nc2c(s1)CCCC2)c1ccc(S(=O)(=O)N2CCCc3ccccc32)cc1	NR2F2 inh 49.7 | VP16 Luc counter inactive | COUP-TFII conf inactive
COc1cc([C@@H]2C[C@H]3CN(c4ccccc4)C(=O)[C@]34CCCN24)cc(OC)c1OC	none
Cc1ccc(CN2CCCCC(NC(=O)c3ccc(C)cc3)C2=O)cc1 (stereo unspecified)	none (no result: SRC3 inh, LRH-1 inv ag, NCOA1 inh, Gli-Sufu block)
O=C(Nc1ccc(CN2CCOCC2)cc1)c1ccc(-c2cccc(Cl)c2)o1	NR2F2 inh 61.5 | VP16 Luc counter inactive | COUP-TFII conf inactive
CCc1ccc(CCNC(=O)OCCCN2CCC3(CCC(c4ccccc4)CC3)C2=O)cc1 (stereo unspecified)	NR2F2 inh 41.0 (no result: SRC3 inh, LRH-1 inv ag, NCOA1 inh, Gli-Sufu block) | VP16 Luc counter inactive | COUP-TFII conf inactive
O=C1C=C(c2c(O)ccc3ccccc23)c2ccccc2C1=O	NR2F2 inh 58 | VP16 Luc counter 21 | COUP-TFII conf 43
CC(C)c1ccc(C(=O)NCCCN2CCOCC2)cc1	none
CC(Nc1ncnc2sccc12)c1ccccc1 (stereo unspecified)	NR2F2 inh 60, Gli-Sufu block 71 | VP16 Luc counter inactive | COUP-TFII conf 61
CN1CCCN(C(=O)CN2C(=O)CC(C)(C)S(=O)(=O)c3ccccc32)CC1	none (no result: SRC3 inh, LRH-1 inv ag, NCOA1 inh, Gli-Sufu block)
CC(=O)c1ccc(OCCCC(=O)Nc2ccc(Cl)c(S(=O)(=O)N3CCOCC3)c2)cc1	NR2F2 inh 69.8 | VP16 Luc counter inactive | COUP-TFII conf 55.7
CC(C)(C)c1ccc(C(=O)Nc2ccc(CC(=O)O)cc2)o1	NCOA2 inhibitor 87, NR2F2 inh 95 | VP16 Luc counter 84 | COUP-TFII conf 91
O=c1c2ccccc2oc2ccc(C#CC3(O)CCCCC3)cc12	none
CC(/C=N/NC(=O)CSc1nnc(SCc2ccc(C)cc2)s1)=C\c1ccco1	none (no result: SRC3 inh, LRH-1 inv ag, NCOA1 inh, Gli-Sufu block)
C[C@H]1C2CC(OC(=O)Nc3ccc4c(c3)OCO4)C(C2)[C@H]2CCCCN21 (stereo partly specified)	none (no result: SRC3 inh, LRH-1 inv ag, NCOA1 inh, Gli-Sufu block)
CCCCCCC(=O)N(O)C1CC(=O)N(c2ccc(F)cc2)C1=O (stereo unspecified)	NR2F2 inh 38.1 | VP16 Luc counter inactive | COUP-TFII conf 44.4
CC(C)(C)C(=O)NCCCc1nc2ccccc2n1CCCOc1ccc(Cl)cc1	NR2F2 inh 60 | VP16 Luc counter inactive | COUP-TFII conf inactive
C=CCOc1ccc(CN(C)C(=O)c2ccc(CNS(=O)(=O)c3ccc(C)c(C)c3)cc2)cc1	NR2F2 inh 41 | VP16 Luc counter inactive | COUP-TFII conf inactive
COc1ccc(C(=O)OCCN(C)C2CN(Cc3cn(Cc4ccccc4Cl)nn3)S(=O)(=O)C2)cc1OC (stereo unspecified)	none (no result: SRC3 inh, LRH-1 inv ag, NCOA1 inh, Gli-Sufu block)
Cc1c(Cl)cccc1NC(=O)N1CCCN(c2nc(-c3ccccc3)ns2)CC1	NR2F2 inh 57 | VP16 Luc counter inactive | COUP-TFII conf 51
CC(=O)OC1CCC2(C)C(CCC3C4CC=C(C(C)=O)C4(C)OC(=O)CC32)C1 (stereo unspecified)	NCOA2 inhibitor 59.2, NR2F2 inh 57.2 (no result: Gli-Sufu block) | VP16 Luc counter 37.4 | COUP-TFII conf 44.2
Cc1cc(C)c(O)c(C(=O)CC2CC(=O)NC(=O)C2)c1	NR2F2 inh 75.1 (no result: SRC3 inh, LRH-1 inv ag, NCOA1 inh, Gli-Sufu block) | VP16 Luc counter inactive | COUP-TFII conf 51.3
O=C(c1cccs1)N1CCN(c2nc3ccccc3s2)CC1	none
CCOC(=O)c1ccc(NC(=O)c2ccc(CN3CCOCC3)cc2)cc1	NR2F2 inh 49.5 | VP16 Luc counter inactive | COUP-TFII conf 38.2
O=C(OCC#CCSc1nnc(-c2cccc3ccccc23)o1)c1cccc(F)c1	none (no result: NCOA2 inhibitor, SRC3 inh, LRH-1 inv ag, NCOA1 inh, Gli-Sufu block)
CCCCCc1ccc(OCCC[n+]2ccccc2)c(CCCCC)c1	SRC3 inh 66.1, NR2F2 inh 56.7, Gli-Sufu block 82.8 | VP16 Luc counter 14.4 | COUP-TFII conf inactive
c1ccc(CNc2ncnc3ccccc23)cc1	NR2F2 inh 64 | VP16 Luc counter inactive | COUP-TFII conf 53
CN(CCc1ccccc1)C(=O)c1cc2ccccn2n1	none (no result: SRC3 inh, LRH-1 inv ag, NCOA1 inh, Gli-Sufu block)
CN(c1ccccc1)S(=O)(=O)c1ccc(Cl)c(C(=O)Nc2ccncc2)c1	NR2F2 inh 40 | VP16 Luc counter inactive | COUP-TFII conf inactive
O=C(Nc1ccncc1)c1ccc(Cl)c(S(=O)(=O)N2CCCC2)c1	NR2F2 inh 46 | VP16 Luc counter inactive | COUP-TFII conf inactive
CCOc1ccc(C=NNC(=O)c2cc(-c3ccc(Cl)cc3)n[nH]2)cc1	none (no result: SRC3 inh, LRH-1 inv ag, NCOA1 inh, Gli-Sufu block)
Cc1ccc(S(=O)(=O)N2CCN(C(=O)c3c(C)nn(-c4ccccc4)c3Cl)CC2)cc1	none
C/C(CC(C)(C)C1CCCCC1)=N\NC(N)=S	SRC3 inh 61.8, NR2F2 inh 58.7 | VP16 Luc counter 17.1 | COUP-TFII conf 64.0
Cc1cc2sc3ccc(C#CC4(O)CCCCC4)cc3c(=O)c2cc1C	NCOA2 inhibitor 82.0, SRC3 inh 86.7, NR2F2 inh 89.3, LRH-1 inv ag 78.3, NCOA1 inh 87.6 (no result: Gli-Sufu block) | VP16 Luc counter 88.9 | COUP-TFII conf 109.3
CCNC(=S)NNC(=O)CSc1nnc(SCc2cccc3ccccc23)s1	none (no result: SRC3 inh, LRH-1 inv ag, NCOA1 inh, Gli-Sufu block)
CCCCC(=O)c1ccc(O)cc1O	NR2F2 inh 102.5 | VP16 Luc counter inactive | COUP-TFII conf inactive
CC(OC(=O)c1snc(C(=O)NC2CCCCC2)c1N)C(=O)NC(C)(C)C (stereo unspecified)	none
CCCC[C@@H]1CNC(=S)N1CC1CCCCC1	none
CCCCCCC(=O)N(O)C1CC(=O)N(c2ccc(Br)cc2)C1=O (stereo unspecified)	NR2F2 inh 39.9 | VP16 Luc counter inactive | COUP-TFII conf 51.8
CCc1nc(N2CCN(C(=O)c3ccco3)CC2)c2c3c(sc2n1)CCCC3	none
